In publication PMC11006913:
Where a chain is given by its changes, count along the chain named.

Key:
Test in all cases: PBM; 200 nM protein, PBS
Conditions in all cases: dsDNA, one strand shown
HOXD13 [1] = molecular target: HOXD13 (Homo sapiens, UniProt P35453 263-343, T313R)
HOXD13 [2] = molecular target: HOXD13 (Homo sapiens, UniProt P35453 263-343)
HOXD13 [3] = molecular target: HOXD13 (Homo sapiens, UniProt P35453 263-343, T313A)
CRX = CRX (Homo sapiens, UniProt O43186 26-111, R41L)
ALX3 = ALX3 (Homo sapiens, UniProt O95076 139-225, N203S)
ALX3, sequence (O95076 139-225 N203S): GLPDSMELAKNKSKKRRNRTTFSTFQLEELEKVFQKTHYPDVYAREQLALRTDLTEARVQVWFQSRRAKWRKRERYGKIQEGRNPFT

NKX2-6 [4] = molecular target: T1, NKX2-6 (Homo sapiens, UniProt A6NCS4 118-204)
T1 sequence: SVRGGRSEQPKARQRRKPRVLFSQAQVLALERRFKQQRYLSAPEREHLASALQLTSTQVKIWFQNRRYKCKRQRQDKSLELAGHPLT

NKX2-6 [5] = molecular target: T2, NKX2-6 (Homo sapiens, UniProt A6NCS4 118-204, F151L)
T2 sequence: T1 sequence with F34L

VAX1 [6] = molecular target: VAX1 (Homo sapiens, UniProt Q5SQQ9 86-172)
VAX1 (Homo sapiens, UniProt Q5SQQ9 86-172), sequence (Q5SQQ9 86-172): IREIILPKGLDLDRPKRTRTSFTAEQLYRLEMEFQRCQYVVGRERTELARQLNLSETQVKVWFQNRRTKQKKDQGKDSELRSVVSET

VAX1 [7] = molecular target: VAX1 (Homo sapiens, UniProt Q5SQQ9 86-172, T142I)
VAX1 (Homo sapiens, UniProt Q5SQQ9 86-172, T142I), sequence (Q5SQQ9 86-172 T142I): as the sequence (Q5SQQ9 86-172) above, with T57I counted along it

VAX1 [8] = molecular target: VAX1 (Homo sapiens, UniProt Q5SQQ9 86-172, K157R)
VAX1 (Homo sapiens, UniProt Q5SQQ9 86-172, K157R), sequence (Q5SQQ9 86-172 K157R): as the sequence (Q5SQQ9 86-172) above, with K72R counted along it

PITX2 = PITX2 (Homo sapiens, UniProt Q99697 72-157)

HOXD13 (Homo sapiens, UniProt P35453 263-343, T313R), sequence (P35453 263-343 T313R): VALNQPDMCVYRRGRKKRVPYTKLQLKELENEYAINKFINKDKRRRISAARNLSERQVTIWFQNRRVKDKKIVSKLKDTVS
HOXD13 (Homo sapiens, UniProt P35453 263-343), sequence (P35453 263-343): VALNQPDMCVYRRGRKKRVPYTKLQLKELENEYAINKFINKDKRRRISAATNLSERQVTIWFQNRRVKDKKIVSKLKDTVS
HOXD13 (Homo sapiens, UniProt P35453 263-343, T313A), sequence (P35453 263-343 T313A): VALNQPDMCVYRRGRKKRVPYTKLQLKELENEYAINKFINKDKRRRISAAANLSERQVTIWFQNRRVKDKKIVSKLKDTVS
CRX, sequence (O43186 26-111 R41L): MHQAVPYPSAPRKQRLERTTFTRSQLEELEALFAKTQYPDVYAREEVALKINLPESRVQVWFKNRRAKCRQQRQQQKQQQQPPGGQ

## CCTATAAA
HOXD13 [1]
  binding signal: 11.1 upbm affinity estimate (log intensity, higher = more binding, comparable within an allelic series)
HOXD13 [2]
  binding signal: 12.3 upbm affinity estimate (log intensity, higher = more binding, comparable within an allelic series)
HOXD13 [3]
  binding signal: 12.1 upbm affinity estimate (log intensity, higher = more binding, comparable within an allelic series)

## CAGGCGAC
HOXD13 [1]
  binding signal: 9.59 upbm affinity estimate (log intensity, higher = more binding, comparable within an allelic series)
HOXD13 [2]
  binding signal: 9.52 upbm affinity estimate (log intensity, higher = more binding, comparable within an allelic series)
HOXD13 [3]
  binding signal: 9.66 upbm affinity estimate (log intensity, higher = more binding, comparable within an allelic series)

## AGGGGGGA
HOXD13 [1]
  binding signal: 9.23 upbm affinity estimate (log intensity, higher = more binding, comparable within an allelic series)
HOXD13 [2]
  binding signal: 9.47 upbm affinity estimate (log intensity, higher = more binding, comparable within an allelic series)
HOXD13 [3]
  binding signal: 9.55 upbm affinity estimate (log intensity, higher = more binding, comparable within an allelic series)

## GTTTAATA
HOXD13 [1]
  binding signal: 10.8 upbm affinity estimate (log intensity, higher = more binding, comparable within an allelic series)
HOXD13 [2]
  binding signal: 11.8 upbm affinity estimate (log intensity, higher = more binding, comparable within an allelic series)
HOXD13 [3]
  binding signal: 11.6 upbm affinity estimate (log intensity, higher = more binding, comparable within an allelic series)

## CCTATTAA
HOXD13 [1]
  binding signal: 11 upbm affinity estimate (log intensity, higher = more binding, comparable within an allelic series)
HOXD13 [2]
  binding signal: 12.1 upbm affinity estimate (log intensity, higher = more binding, comparable within an allelic series)
HOXD13 [3]
  binding signal: 11.9 upbm affinity estimate (log intensity, higher = more binding, comparable within an allelic series)

## CCTCCGCC
HOXD13 [1]
  binding signal: 9.44 upbm affinity estimate (log intensity, higher = more binding, comparable within an allelic series)
HOXD13 [2]
  binding signal: 9.44 upbm affinity estimate (log intensity, higher = more binding, comparable within an allelic series)
HOXD13 [3]
  binding signal: 9.54 upbm affinity estimate (log intensity, higher = more binding, comparable within an allelic series)

## CCGGCCCA
HOXD13 [1]
  binding signal: 9.49 upbm affinity estimate (log intensity, higher = more binding, comparable within an allelic series)
HOXD13 [2]
  binding signal: 9.55 upbm affinity estimate (log intensity, higher = more binding, comparable within an allelic series)
HOXD13 [3]
  binding signal: 9.54 upbm affinity estimate (log intensity, higher = more binding, comparable within an allelic series)

## CCGGCCGC
HOXD13 [1]
  binding signal: 9.39 upbm affinity estimate (log intensity, higher = more binding, comparable within an allelic series)
HOXD13 [2]
  binding signal: 9.4 upbm affinity estimate (log intensity, higher = more binding, comparable within an allelic series)
HOXD13 [3]
  binding signal: 9.32 upbm affinity estimate (log intensity, higher = more binding, comparable within an allelic series)

## TCGATCGA
HOXD13 [1]
  binding signal: 9.65 upbm affinity estimate (log intensity, higher = more binding, comparable within an allelic series)
HOXD13 [2]
  binding signal: 9.44 upbm affinity estimate (log intensity, higher = more binding, comparable within an allelic series)
HOXD13 [3]
  binding signal: 9.58 upbm affinity estimate (log intensity, higher = more binding, comparable within an allelic series)

## CCCGCCCC
HOXD13 [1]
  binding signal: 9.6 upbm affinity estimate (log intensity, higher = more binding, comparable within an allelic series)
HOXD13 [2]
  binding signal: 9.54 upbm affinity estimate (log intensity, higher = more binding, comparable within an allelic series)
HOXD13 [3]
  binding signal: 9.7 upbm affinity estimate (log intensity, higher = more binding, comparable within an allelic series)

## GCAAGACC
HOXD13 [1]
  binding signal: 9.62 upbm affinity estimate (log intensity, higher = more binding, comparable within an allelic series)
HOXD13 [2]
  binding signal: 9.57 upbm affinity estimate (log intensity, higher = more binding, comparable within an allelic series)
HOXD13 [3]
  binding signal: 9.69 upbm affinity estimate (log intensity, higher = more binding, comparable within an allelic series)

## CTAGTAAA
HOXD13 [1]
  binding signal: 10.8 upbm affinity estimate (log intensity, higher = more binding, comparable within an allelic series)
HOXD13 [2]
  binding signal: 11.9 upbm affinity estimate (log intensity, higher = more binding, comparable within an allelic series)
HOXD13 [3]
  binding signal: 11.8 upbm affinity estimate (log intensity, higher = more binding, comparable within an allelic series)

## AGGAGGGG
HOXD13 [1]
  binding signal: 9.43 upbm affinity estimate (log intensity, higher = more binding, comparable within an allelic series)
HOXD13 [2]
  binding signal: 9.61 upbm affinity estimate (log intensity, higher = more binding, comparable within an allelic series)
HOXD13 [3]
  binding signal: 9.63 upbm affinity estimate (log intensity, higher = more binding, comparable within an allelic series)

## AAGGCGAG
HOXD13 [1]
  binding signal: 9.65 upbm affinity estimate (log intensity, higher = more binding, comparable within an allelic series)
HOXD13 [2]
  binding signal: 9.72 upbm affinity estimate (log intensity, higher = more binding, comparable within an allelic series)
HOXD13 [3]
  binding signal: 9.78 upbm affinity estimate (log intensity, higher = more binding, comparable within an allelic series)

## GTTATTAA
CRX
  binding signal: 10.4 upbm affinity estimate (log intensity, higher = more binding, comparable within an allelic series)
ALX3
  binding signal: 8.66 upbm affinity estimate (log intensity, higher = more binding, comparable within an allelic series)

## CGTCGGAC
NKX2-6 [4]
  binding signal: 9.07 upbm affinity estimate (log intensity, higher = more binding, comparable within an allelic series)
NKX2-6 [5]
  binding signal: 9.37 upbm affinity estimate (log intensity, higher = more binding, comparable within an allelic series)

## GCGTCGCA
NKX2-6 [4]
  binding signal: 9.48 upbm affinity estimate (log intensity, higher = more binding, comparable within an allelic series)
NKX2-6 [5]
  binding signal: 9.49 upbm affinity estimate (log intensity, higher = more binding, comparable within an allelic series)

## GCCCGCGC
NKX2-6 [4]
  binding signal: 9.29 upbm affinity estimate (log intensity, higher = more binding, comparable within an allelic series)
NKX2-6 [5]
  binding signal: 9.27 upbm affinity estimate (log intensity, higher = more binding, comparable within an allelic series)

## AAAGAGGG
NKX2-6 [4]
  binding signal: 11.6 upbm affinity estimate (log intensity, higher = more binding, comparable within an allelic series)
NKX2-6 [5]
  binding signal: 9.79 upbm affinity estimate (log intensity, higher = more binding, comparable within an allelic series)

## CAGACTAG
NKX2-6 [4]
  binding signal: 9.38 upbm affinity estimate (log intensity, higher = more binding, comparable within an allelic series)
NKX2-6 [5]
  binding signal: 9.36 upbm affinity estimate (log intensity, higher = more binding, comparable within an allelic series)

## CGCTCGGC
NKX2-6 [4]
  binding signal: 9.08 upbm affinity estimate (log intensity, higher = more binding, comparable within an allelic series)
VAX1 [6]
  binding signal: 6.93 upbm affinity estimate (log intensity, higher = more binding, comparable within an allelic series)
NKX2-6 [5]
  binding signal: 9.38 upbm affinity estimate (log intensity, higher = more binding, comparable within an allelic series)
VAX1 [7]
  binding signal: 6.99 upbm affinity estimate (log intensity, higher = more binding, comparable within an allelic series)
VAX1 [8]
  binding signal: 6.71 upbm affinity estimate (log intensity, higher = more binding, comparable within an allelic series)

## GTTAAGTA
NKX2-6 [4]
  binding signal: 13.5 upbm affinity estimate (log intensity, higher = more binding, comparable within an allelic series)
NKX2-6 [5]
  binding signal: 10.8 upbm affinity estimate (log intensity, higher = more binding, comparable within an allelic series)

## CGCGGACG
NKX2-6 [4]
  binding signal: 9.09 upbm affinity estimate (log intensity, higher = more binding, comparable within an allelic series)
NKX2-6 [5]
  binding signal: 9.22 upbm affinity estimate (log intensity, higher = more binding, comparable within an allelic series)

## CGGTGGCC
NKX2-6 [4]
  binding signal: 9.03 upbm affinity estimate (log intensity, higher = more binding, comparable within an allelic series)
NKX2-6 [5]
  binding signal: 9.22 upbm affinity estimate (log intensity, higher = more binding, comparable within an allelic series)

## ACACGCGG
NKX2-6 [4]
  binding signal: 9.54 upbm affinity estimate (log intensity, higher = more binding, comparable within an allelic series)
NKX2-6 [5]
  binding signal: 9.38 upbm affinity estimate (log intensity, higher = more binding, comparable within an allelic series)

## ACGGCCAG
NKX2-6 [4]
  binding signal: 9.26 upbm affinity estimate (log intensity, higher = more binding, comparable within an allelic series)
NKX2-6 [5]
  binding signal: 9.26 upbm affinity estimate (log intensity, higher = more binding, comparable within an allelic series)

## CGTCCTGC
NKX2-6 [4]
  binding signal: 9 upbm affinity estimate (log intensity, higher = more binding, comparable within an allelic series)
PITX2
  binding signal: 7.8 upbm affinity estimate (log intensity, higher = more binding, comparable within an allelic series)
NKX2-6 [5]
  binding signal: 9.34 upbm affinity estimate (log intensity, higher = more binding, comparable within an allelic series)

## ACTACTTA
NKX2-6 [4]
  binding signal: 13.5 upbm affinity estimate (log intensity, higher = more binding, comparable within an allelic series)
NKX2-6 [5]
  binding signal: 10.5 upbm affinity estimate (log intensity, higher = more binding, comparable within an allelic series)

## AGTGGCTA
NKX2-6 [4]
  binding signal: 11.9 upbm affinity estimate (log intensity, higher = more binding, comparable within an allelic series)
NKX2-6 [5]
  binding signal: 9.95 upbm affinity estimate (log intensity, higher = more binding, comparable within an allelic series)
